# From PubChem BioAssay
# “And” between values parts separate entries of the source, which are not always exact repeats. Identical values can stand only once. For some of these results: Entries with a potency or affinity are not part of this list. The source made the active and inactive calls. Unless noted, the rule behind the calls is not given here.
# Assays:
# [1] = blockers of polyQ-driven CASP3 activation – cell-based (AID 1583); details: polyglutamine-induced caspase-3 activation, cell assay; stronger effect = higher value;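 tested at 10 µM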
# [2] = yeast 75Q aggregation reduction – 75Q-TubU reporter (AID 1593); details: Yeast 75Q polyglutamine aggregation reporter
# [3] = restoration of touch response, mutant HTT neurons – whole organism, C. elegans mechanosensory neurons, N-terminal huntingtin (AID 1599); details: C. elegans polyQ-huntingtin mechanosensory neurons, stronger effect = higher value
# [4] = blockers of cytochrome c efflux from mitochondria – biochemical, purified mitochondria (AID 1603); details: stronger effect = lower value;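 note: mouse liver mitochondria challenged with calcium chloride; signal normalized to the plate average as 100%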
# [5] = polyglutamine aggregate formation blockers (AID 1604); details: polyglutamine-induced protein aggregation inhibition assay; stronger effect = higher value; tested at 2.5 µM
# [6] = glutamate transport activators, MN-1 cells, MN-1 cell line (AID 1612); details: MN-1 motor neuron cells, stronger effect = higher value;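 note: tested at 1 µM final; 0% = mean of DMSO vehicle wells on each plate; positive means more glutamate uptake than control and negative means less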
# [7] = 75Q-TubH aggregate inhibition, S. cerevisiae, yeast (AID 1616); details: S. cerevisiae 75Q-TubH polyglutamine aggregation suppression; stronger effect = higher value
# [8] = compounds altering viability of human ES cells (AID 493140); details: human embryonic stem cell survival screen; stronger effect = higher value;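 note: cells exposed to compounds for four days before counting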
# [9] = modulation of C. elegans fzo-1 (AID 1259413);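 note: fzo-1 mutant C. elegans worms in liquid wells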; details: C. elegans fzo-1 modulator screen, mean read-out; stronger effect = higher value
# [10] = galactose survival enhancers in mitochondrial complex I cybrids – cell-based, galactose medium, ATP luminescence, primary screen (AID 1645843;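 active = z-score of at least 1.8 in each of two replicates, scored against plate mean and spread of sample wells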;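 note: positive z means more ATP and so rescue of galactose-driven cybrid death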); details: complex I mutant cybrid cells, 72 h, stronger effect = higher value
# [11] = signal quenchers or enhancers, Cy5 substrate/SSB – biochemical, NIH Clinical Collection, E. coli SSB, artefact control for HCV NS3 helicase inhibitor project (AID 743268); details: Cy5-oligo bound E. coli SSB, fluorescence interference
# [12] = tested on: Hepatitis C virus NS3 helicase; experiment: blockers of NS3h binding to DNA – biochemical, fluorescence polarization, NIH Clinical Collection, primary screen (AID 743270); details: NS3 helicase binding to Cy5-dT15 DNA, stronger effect = higher value, concentration not given here
# [13] = target: Single-stranded DNA-binding protein (Escherichia coli (strain K12)) (UniProt P0AGE0); experiment: SSB-ssDNA binding inhibitors – biochemical, fluorescence polarization, NIH Clinical Collection, counter-screen for HCV NS3 helicase inhibitor project (AID 743271; in the data active = inhibition above about 28%); details: E. coli SSB-DNA binding, stronger effect = higher value, concentration not given here
# [14] = compounds distorting NS3 helicase fluorescence signal – biochemical, NIH Clinical Collection, artefact control for HCV NS3 helicase inhibitor project (AID 743272); details: fluorescence interference counterscreen, HCV NS3 helicase assay; stronger effect = lower value;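 note: HCV NS3 helicase with a Cy5 labelled single stranded DNA probe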
# [15] = blockers of cellular phospholipid synthesis – cell-based, LOPAC library, screen 4, primary screen (AID 1347384); details: animal cells, phospholipid biosynthesis inhibition screen; at 10 µM
# [16] = P. berghei load reduction in hepatocytes – cell-based, HepG2, luciferase luminescence, HepG2 viability, primary screen (AID 624349; in the data active = parasite load remaining mostly below about 12%, no sharp cut-off; inactive = mostly above about 10%;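 note: 100% = mean of DMSO negative control wells on the same plate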); details: P. berghei liver stage in HepG2, luciferase luminescence, concentration not given here; parasite load remaining: stronger effect = lower value; viability: measured here: HepG2 viability without parasites
# F380Y/beta1 = experiment: BK channel mutant inhibitors and activators – cell-based, U2OS BacMam, thallium flux, beta subunits, selectivity assay, profiling panel (AID 1259406;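 active = thallium flux through the channel raised or lowered by more than 3 SD from vehicle-only wells, actives on both sides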;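 note: initial slope of Thallos dye fluorescence rise after thallium is added; log ratio against the mean of 0.3% DMSO vehicle wells on the same plate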); details: U2OS BacMam BK variants, at 30 µM
# F380Y/beta4 = experiment: as above; details: U2OS BacMam BK variants, at 30 µM
# R275C/beta4 = experiment: as above; details: U2OS BacMam BK variants, at 30 µM
# R275C/Slo1WT/beta2 = experiment: as above; details: U2OS BacMam BK variants, at 30 µM
smiles,measurement,setting,value
CCn1cc(C(=O)O)c(=O)c2cc(F)c(N3CCNCC3)cc21,inhibition,[1],-2.25%
same,score,[2],0.92
same,rescue above control,[3],3.5
same,cytochrome c release ratio,[4],0.95
same,inhibition of aggregation,[5],52.4%
same,glutamate uptake change,[6],-6.97%
same,aggregation suppression score,[7],1.19
same,survival,[8],20.2 (inactive)
same,mean signal,[9],207 (inactive)
same,z-score,[10],0.67 (inactive)
O=c1n(CCCN2CCN(c3cccc(Cl)c3)CC2)nc2ccccn12,inhibition,[1],17.6%
same,score,[2],1.36
same,rescue above control,[3],8.41
same,cytochrome c release ratio,[4],1.04
same,inhibition of aggregation,[5],-2.89%
same,glutamate uptake change,[6],4.27%
same,aggregation suppression score,[7],1.27
same,survival,[8],27.2 (inactive)
same,fluorescence ratio,[11],1.01 (inactive)
same,inhibition,[12],-6.73% (inactive)
same,inhibition,[13],-2.41% (inactive)
same,fluorescence ratio,[14],0.97 (inactive)
same,mean signal,[9],242 (inactive)
same,outcome,[15],inactive
same,z-score,[10],-0.33 (inactive) and 0.63 (inactive)
Fc1ccc([C@@H]2CCNC[C@H]2COc2ccc3c(c2)OCO3)cc1,fluorescence ratio,[11],1 (inactive)
same,inhibition,[12],-1.19% (inactive)
same,inhibition,[13],-1.64% (inactive)
same,fluorescence ratio,[14],0.99 (inactive)
same,mean signal,[9],159 (inactive)
same,outcome,[15],inactive
same,z-score,[10],-1.38 (inactive) and -0.63 (inactive) and -1.71 (inactive)
CC1(C)O[C@@H]2C[C@H]3[C@@H]4C[C@H](F)C5=CC(=O)C=C[C@]5(C)[C@H]4[C@@H](O)C[C@]3(C)[C@]2(C(=O)CO)O1,survival,[8],3 (inactive)
same,parasite load remaining,[16],33.4% (inactive) and 143% (inactive)
same,viability,[16],88.6% and 103%
same,fluorescence ratio,[11],1.07 (inactive)
same,inhibition,[12],-0.45% (inactive)
same,inhibition,[13],-1.24% (inactive)
same,fluorescence ratio,[14],0.99 (inactive)
same,z-score,[10],-1.48 (inactive)
same,log fold change Tl+ flux,F380Y/beta1,0.017 (inactive)
same,log fold change Tl+ flux,F380Y/beta4,-0.0612 (inactive)
same,log fold change Tl+ flux,R275C/beta4,0.0291 (inactive)
same,log fold change Tl+ flux,R275C/Slo1WT/beta2,0.0322 (inactive)
CCN(CC)CC(=O)Nc1c(C)cccc1C,inhibition,[1],-3.43%
same,score,[2],1.56
same,rescue above control,[3],-0.5
same,cytochrome c release ratio,[4],1.13
same,inhibition of aggregation,[5],87%
same,glutamate uptake change,[6],0.81%
same,aggregation suppression score,[7],1.18
same,survival,[8],23.2 (inactive)
same,fluorescence ratio,[11],1.01 (inactive)
same,inhibition,[12],-1.98% (inactive)
same,inhibition,[13],-0.87% (inactive)
same,fluorescence ratio,[14],0.96 (inactive)
same,mean signal,[9],257 (inactive)
same,outcome,[15],inactive
same,z-score,[10],0.01 (inactive) and 0.715 (inactive) and 0.48 (inactive)
CNCCCC12CCC(c3ccccc31)c1ccccc12,inhibition,[1],-14.8%
same,score,[2],1.5
same,rescue above control,[3],28.8
same,cytochrome c release ratio,[4],1.86
same,inhibition of aggregation,[5],26.4%
same,glutamate uptake change,[6],22.4%
same,aggregation suppression score,[7],1.14
same,survival,[8],0.833 (inactive)
same,fluorescence ratio,[11],0.97 (inactive)
same,inhibition,[12],-1.98% (inactive)
same,inhibition,[13],-1.64% (inactive)
same,fluorescence ratio,[14],0.83 (inactive)
same,mean signal,[9],255 (inactive)
same,outcome,[15],inactive
Cc1c(OCC(F)(F)F)ccnc1CS(=O)c1nc2ccccc2[nH]1 (stereo not given),inhibition,[1],-8.62%
same,score,[2],0
same,rescue above control,[3],4.9
same,cytochrome c release ratio,[4],0.73
same,inhibition of aggregation,[5],29.4%
same,glutamate uptake change,[6],-0.46%
same,aggregation suppression score,[7],-0.00244
same,survival,[8],14.6 (inactive)
same,fluorescence ratio,[11],0.95 (inactive)
same,inhibition,[12],1.53% (inactive)
same,inhibition,[13],1.18% (inactive)
same,fluorescence ratio,[14],0.94 (inactive)
same,mean signal,[9],250 (inactive)
same,outcome,[15],inactive
same,z-score,[10],-1.12 (inactive) and -0.8 (inactive) and -0.405 (inactive)
COc1ccc2c(c1)c(CC(=O)O)c(C)n2C(=O)c1ccc(Cl)cc1,inhibition,[1],24.4%
same,score,[2],-1.46
same,rescue above control,[3],-5.76
same,cytochrome c release ratio,[4],0.82
same,inhibition of aggregation,[5],-6.06%
same,glutamate uptake change,[6],7.33%
same,aggregation suppression score,[7],0.0101
same,survival,[8],13.2 (inactive)
same,fluorescence ratio,[11],1.02 (inactive)
same,inhibition,[12],-3.56% (inactive)
same,inhibition,[13],-2.41% (inactive)
same,fluorescence ratio,[14],1.01 (inactive)
same,mean signal,[9],244 (inactive)
CCCN1C[C@H](CSC)C[C@@H]2c3cccc4[nH]cc(c34)C[C@H]21,inhibition,[1],21.1%
same,score,[2],1
same,rescue above control,[3],-1.5
same,cytochrome c release ratio,[4],1.44
same,inhibition of aggregation,[5],61.1%
same,glutamate uptake change,[6],-2.13%
same,aggregation suppression score,[7],1.46
same,survival,[8],12.4 (inactive)
same,fluorescence ratio,[11],1.02 (inactive)
same,inhibition,[12],1.53% (inactive)
same,inhibition,[13],10.6% (inactive)
same,fluorescence ratio,[14],1 (inactive)
same,outcome,[15],inactive
same,z-score,[10],0.12 (inactive) and -0.1 (inactive)
